The campaign covered roughly 390,000 compounds. About 4,700 (1.2%) were called active. Not shown: some 4% with an inconclusive outcome. The call rests on the fitted dose curve; in most records, active means well fitted inhibition curve with a large enough effect; inconclusive means small, poorly fitted or top-dose-only effect, or another doubt; inactive means no such curve, though single readings can be large or run the other way. Shown is part of a subset that was picked to be rich in actives. Where a call stands in place of a potency, no number is given.
Molecular target: DNA polymerase eta (Homo sapiens) (UniProt Q9Y253)
Test: qHTS for Inhibitors of Polymerase Eta
Conditions: recombinant Pol eta, fluorescent DNA replication assay; series mostly up to 114 µM
Description: The Y-family of DNA polymerases, such as Pol eta, are specifically involved in DNA repair. Pol eta copies undamaged DNA with a lower fidelity than other DNA-directed polymerases. However, it accurately replicates UV-damaged DNA; when thymine dimers are present, this polymerase inserts the complementary nucleotides in the newly synthesized DNA, thereby bypassing the lesion and suppressing the mutagenic effect of UV-induced DNA damage. […] Thus, while pol eta's (and most likely iota's) normal function is to protect humans against the deleterious consequences of DNA damage, under certain conditions they can have deleterious effects on human health. As a consequence, we propose to utilize a high throughput replication assay to identify small molecule inhibitors of pol eta. In a collaboration between the National Institute of Child Health & Human Development (NICHD) and NIH Chemical Genomics Center, a high-throughput, fluorescent screen was developed to screen the NIH Molecular Libraries Small Molecule Repository (MLSMR). This screen is used to identify inhibitors of pol eta. NIH Chemical Genomics Center [NCGC] NIH Molecular Libraries Probe Centers Network [MLPCN] MLPCN Grant: MH090825 Assay Submitter (PI): Roger Woodgate, NICHD)
Three microliters of reagents (buffer in column 3 and 4 as negative control and 10 nM Pol eta in columns 1, 2, and 5-48) were dispensed into a 1,536-well black solid-bottomed plate. Compounds (23 nL) were transferred via Kalypsys pin tool equipped with 1536-pin array. The plates were then incubated for 15 min at room temperature, and 1 µL substrate (50 nM final concentration) was added to start the reaction and kinetically read twice at 0 min and 10 min on the Viewlux reader
Potency means the concentration at half of the fitted maximal effect.

Sequence of DNA polymerase eta (Homo sapiens) (Q9Y253 whole entry, looked up): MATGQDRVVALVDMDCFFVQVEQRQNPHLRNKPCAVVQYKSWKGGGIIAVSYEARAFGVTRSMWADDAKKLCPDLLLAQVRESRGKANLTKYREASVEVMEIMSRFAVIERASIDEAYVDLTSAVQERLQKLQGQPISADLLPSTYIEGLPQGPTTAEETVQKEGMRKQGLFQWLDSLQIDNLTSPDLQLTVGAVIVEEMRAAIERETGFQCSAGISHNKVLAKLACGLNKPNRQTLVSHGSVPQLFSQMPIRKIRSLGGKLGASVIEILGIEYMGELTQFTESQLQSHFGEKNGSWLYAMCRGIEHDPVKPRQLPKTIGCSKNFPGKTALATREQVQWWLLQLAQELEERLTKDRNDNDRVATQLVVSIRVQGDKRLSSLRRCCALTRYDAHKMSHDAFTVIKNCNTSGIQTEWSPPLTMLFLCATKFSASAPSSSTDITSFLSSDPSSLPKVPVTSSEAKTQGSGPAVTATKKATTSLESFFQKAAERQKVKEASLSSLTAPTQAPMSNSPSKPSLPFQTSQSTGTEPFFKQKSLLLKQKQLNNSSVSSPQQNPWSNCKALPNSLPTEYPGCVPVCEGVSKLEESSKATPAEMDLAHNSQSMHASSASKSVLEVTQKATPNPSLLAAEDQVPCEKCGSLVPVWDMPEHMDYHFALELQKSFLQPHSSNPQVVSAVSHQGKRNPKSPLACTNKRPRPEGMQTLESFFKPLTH

| SMILES | Potency |
| --- | --- |
| Cc1ccnc(-n2c(C)cc(/C=C3\C(=O)NC(=S)N(C)C3=O)c2C)c1 | inactive |
| COc1ccc(C2C=C(C)Oc3c2c(=O)oc2ccccc32)cc1OC (stereo not given) | inactive |
| CCN1CCN(c2nc3c(c(=O)[nH]2)CCC3)CC1 | inactive |
| COC(=O)C1=C(c2ccc(OCc3ccccc3)cc2)C[C@@H]2CC[C@H]1N2C(=O)NCc1ccc(Cl)cc1 | inactive |
| c1ccc2c(c1)[I+]c1ccccc1-2 | inactive |
| CCOC(=O)C(O)(c1ccc(N)c(OC)c1)C(F)(F)F (stereo not given) | inactive |
| CCC1(CC(C)c2ccccc2)C(=O)NC(=O)NC1=O (stereo not given) | inactive |
| COc1cccc(OC)c1C(=O)NC(=S)N1C[C@H]2C[C@H](C1)c1cccc(=O)n1C2 | inactive |
| COC(=O)N(c1ccc(OC)cc1)P1(=S)OCCC(C)O1 (stereo not given) | inactive |
| O=C(CCCn1c(=O)[nH]c2cc(Cl)ccc2c1=O)N1CCC2(CC1)OCCO2 | inactive |
| CCN(CC)C(=O)c1ccc(NC(=O)c2sccc2-c2ccccc2)cc1 | inactive |
| Cn1c(O)c(C=Nc2ccc3c(c2)CCC3)c(=O)n(C)c1=O | inactive |
| C=CCN(CC=C)C(=O)Nc1ccc(OCC)cc1 | inactive |
| Cc1cc(/C=C2/C(=O)NC(=O)N(Cc3ccco3)C2=O)c(C)n1-c1ccc(C(=O)O)cc1 | 17.8 µM (active) |
| CN(C)/C=C(\C=[N+](C)C)c1[nH]ncc1[N+](=O)[O-] | inactive |
| COc1cccc(N2C(=O)NC(=O)/C(=C\c3ccc([N+](=O)[O-])s3)C2=O)c1 | 17.8 µM (active) |
| CC(=O)c1c(O)n(C2CCCCCC2)c(=O)[nH]c1=O | inactive |
| O=C1NC(=O)N(c2ccc(F)cc2)C(=O)/C1=C/c1ccc2c(c1)CCCN2Cc1ccccc1 | 20 µM (active) |
| C[C@H]1CN([C@@H](C)CO)C(=O)CCCn2nncc2CO[C@H]1CN(C)C(=O)Oc1ccccc1 | inactive |
| Cc1c(C(=O)O)cccc1-n1c(C)cc(/C=C2\C(=O)NC(=O)N(c3ccc4c(c3)OCO4)C2=O)c1C | 5.01 µM (active) |
| CCN(N=Nc1nonc1OC)c1nonc1OC | inactive |
| CC(=O)NBr | inactive |
| COc1cccc(CN2CCCC(C(=O)c3ccccc3SC)C2)c1O (stereo not given) | inactive |
| Fc1cccc(F)c1CN1CCN(Cc2c(F)cccc2F)CC1 | inactive |
| COc1ccc(-n2c(O)c(C(C)=Nc3ccc4c(c3)CCC4)c(=O)[nH]c2=O)cc1 | inactive |

| SMILES | Potency |
| --- | --- |
| Cn1c(O)c(C=NCCN2CCNCC2)c(=O)n(C)c1=O | inactive |
| O=C1NC(=O)N(c2ccccc2)C(=O)/C1=C/c1ccc([N+](=O)[O-])s1 | 10 µM (active) |
| CN1CCN(/N=C/c2c[nH]c3ccccc23)CC1 | inactive |
| c1ccc2sc(N3CCNCC3)nc2c1 | inactive |
| O=C(Nc1ccc(Cl)cc1C(=O)c1ccccc1)c1cc(Cl)cc(Cl)c1 | inactive |
| COC(=O)C1=C(c2cc3ccccc3s2)C[C@@H]2CC[C@H]1N2C(=O)NC(C)C | inactive |
| CN(C)S(=O)(=O)c1cc(C(=O)N2CCC(C(=O)O)(c3ccccc3)CC2)ccc1Cl | inactive |
| CC(=O)N1CN2CN(C(C)=O)CC(C(=O)c3ccc(Br)cc3)(C2)C1 | inactive |
| CCOc1ccc(-c2cc(C)n3nc(C(=O)Nc4ccc(C)c(C)c4)cc3n2)cc1 | 70.8 µM (active) |
| CCCCN1C2CCC1CC(OC(c1ccc(F)cc1)c1ccc(F)cc1)C2 (stereo not given) | inactive |
| C[C@@H]1C[C@@H]2O[C@H]2/C=C\C=C\C(=O)Cc2c(Cl)c(O)cc(O)c2C(=O)O1 | 10 µM (active) |
| Cn1cc(C(=O)OCC(=O)N2CCCC2)c2ccccc21 | inactive |
| Cc1ccc(-n2c(/C=C/c3cccc(C(F)(F)F)c3)nc3ccccc3c2=O)cc1 | inactive |
| CC[N+](CC)(CC)CCCCCCCCCC[N+](CC)(CC)CC | inactive |
| CCOC(=O)c1ncn2c1[C@@H]1CCCN1C(=O)c1cc(OC)ccc1-2 | inactive |
| CC1CCCN1CCC(C(N)=O)(c1ccccc1)c1ccccc1 (stereo not given) | inactive |
| Cc1cccc(OP(=O)(Oc2cccc(C)c2)OC(c2ccccc2)C(F)(F)F)c1 (stereo not given) | inactive |
| Cc1ccc(-n2c(C)cc(/C=C3\C(=O)NC(=O)N(C)C3=O)c2C)cc1C | 11.2 µM (active) |
| CCOC(=O)C1=C(C)OC(N)=C(C(=O)OC)C12C(=O)Nc1ccc(Br)cc12 (stereo not given) | inactive |
| CCc1ccc(OCC(=O)N2CCN(CC(=O)Nc3ccccc3Cl)CC2)cc1 | inactive |
| CN1CCc2nc(SC(C(=O)O)c3ccccc3)c(C#N)c(-c3cccs3)c2C1 (stereo not given) | 31.6 µM (active) |
| Cc1c(Oc2cc(NN3CCCCC3)c([N+](=O)[O-])cc2[N+](=O)[O-])cccc1[N+](=O)[O-] | inactive |
| Cc1cccc(NC(=O)OC2CN3CCC2CC3)c1 (stereo not given) | inactive |
| c1cc2c(cc1C1OCC3C(c4ccc5c(c4)OCO5)OCC13)OCO2 (stereo not given) | inactive |
| COc1ccc(N2C(=O)/C(=C/c3ccco3)C(=O)NC2=S)cc1 | 1.12 µM (active) |

| SMILES | Potency |
| --- | --- |
| CN1C2C=C(N(C(=O)c3ccc(Cl)cc3)c3ccccc3)CC1CC2 (stereo not given) | inactive |
| C[C@@H]1CC[C@@]2(OC1)O[C@H]1C[C@H]3[C@@H]4CC=C5C[C@@H](O)[C@H](O)C[C@]5(C)C4CC[C@]3(C)[C@H]1[C@@H]2C (stereo not given in full) | 89.1 µM (active) |
| COC(=O)C1=C(c2c(C)noc2C)C[C@@H]2CC[C@H]1N2C(=O)NCc1ccc2c(c1)OCO2 | inactive |
| CCOC(=O)C1SC2(C(F)(F)C(F)F)CC1(O)c1c(c(OC)c3occc3c1OC)O2 (stereo not given) | inactive |
| COc1ccc(C(=O)CC2C(=O)N(C)C(=O)N(C)C2=O)cc1 | inactive |
| Cc1ccc(P(=S)(c2ccc(C)o2)N2CCOCC2)o1 | inactive |
| CCN1C(=O)NC(=O)C2(CCCC2)C1=O | inactive |
| Cc1cc2ccccn2c1C(C[N+](=O)[O-])c1c(F)cccc1Cl (stereo not given) | inactive |
| CC(C)c1ccc(OCC(=O)N2CCN(C)CC2)c(Br)c1 | inactive |
| O=C1NC(=O)C(C/C=C/c2ccccc2)C(=O)N1 | inactive |
| Cc1cccc(N2C(=O)NC(=O)/C(=C\c3cnn(-c4ccccc4)c3)C2=O)c1 | 20 µM (active) |
| Cc1cc(C(=O)OCC(=O)Nc2c(F)cccc2F)c(C)n1C1CC1 | inactive |
| COC(=O)C(O)(c1ccc(NC(=O)c2ccco2)c(OC)c1)C(F)(F)F (stereo not given) | inactive |
| C=CC12CN(C)[C@@H]3C4CO[C@H](C[C@H]41)[C@]1(C(=O)Nc4ccccc41)[C@@H]32 (stereo not given in full) | inactive |
| O=C(O)C1C2CCC(O2)C1C(=O)O (stereo not given) | inactive |
| CC1=C(C(=O)Nc2ccccc2)S(=O)(=O)CCO1 | inactive |
| CN(C)c1ccc(/C=C2\CC3C4CC=C5CC(O)CCC5(C)C4CCC3(C)C2=O)cc1 (stereo not given) | inactive |
| O=C1NC(=O)N(Cc2ccco2)C(=O)/C1=C\c1ccc(-c2ccc(F)cc2)o1 | 25.1 µM (active) |
| CC1=C(C(=O)Nc2ccccc2)SCCO1 | inactive |
| Cc1ccc(CN2CCCC(C(=O)c3ccc4c(c3)OCO4)C2)cc1C (stereo not given) | inactive |
| O=C1NC(=O)N(CCc2ccc(F)cc2)C(=O)/C1=C/C=C/c1ccccc1 | 50.1 µM (active) |
| CC(=NC1CCN(Cc2ccccc2)CC1)c1c(O)n(C)c(=O)n(C)c1=O | inactive |
| CN(c1ccccc1)c1ccc([N+](=O)[O-])c2nonc12 | inactive |
| Nc1ccc([N+](=O)[O-])cc1 | inactive |
| O=C1NC(=O)N(Cc2ccco2)C(=O)/C1=C\c1cccn1CCOc1ccccc1 | 79.4 µM (active) |

Reference: PubChem BioAssay AID588591 (National Center for Advancing Translational Sciences (NCATS), 2011)
